Data from PubChem BioAssay (NCATS).
Inconclusive results are not listed. Entries that show only a call come without a potency. Active and inactive are the calls of the source. The call rests on the fitted dose curve; in most records, active means well fitted inhibition curve with a large enough effect; inconclusive means small, poorly fitted or top-dose-only effect; inactive means flat fitted curve, though single readings scatter.

biological target: Calcium and integrin-binding protein 1 (Homo sapiens) (UniProt Q99828); test: Primary qHTS for Identification of Calcium Integrin Binding Protein 1 (CIB1) Competitor (AID 1508620); conditions: CIB1-GST / FITC-alphaIIb peptide fluorescence polarization; series mostly up to 114 µM;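 further: GST tagged CIB1 binding a fluorescein labelled alphaIIb integrin peptide tracer; top concentration of the series differs between compounds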
Sequence (Q99828 whole entry, looked up): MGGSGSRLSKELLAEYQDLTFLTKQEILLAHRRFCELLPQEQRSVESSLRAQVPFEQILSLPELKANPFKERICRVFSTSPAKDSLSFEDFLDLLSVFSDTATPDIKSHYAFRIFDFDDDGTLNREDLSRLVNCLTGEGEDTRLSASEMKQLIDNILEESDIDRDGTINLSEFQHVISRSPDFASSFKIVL
How it was run: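 CIB1-GST (1 uM final) and compound incubated 15 min at room temperature before adding FITC-alphaIIb peptide tracer (100 nM final). Competition for binding read by fluorescence polarization (ex 480, em 540) after another 15 min at room temperature.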

SMILES | Potency
Cc1cccc(-n2cnc3cc(C(=O)N4CCC(C(F)(F)F)CC4)ccc32)c1 | inactive
Nc1nc(NCc2ccc(-c3cccnc3)cc2)c2ccccc2n1 | inactive
O=[S+]([O-])(c1c(F)cccc1F)N1CCN([S+](=O)([O-])c2c(F)c(F)c(F)c(F)c2F)CC1 | inactive
CSc1ccc(-c2cncc(NC(=O)c3cccs3)c2)cc1 | inactive
COc1ccc(CNc2ccc(S(=O)(=O)Nc3nccs3)cc2)cc1O | inactive
CCOC(=O)C1CCN(C(=O)C(C)(C)NC(=O)Nc2cccc(C(=O)OC)c2)CC1 | inactive
COc1cc(/C=C2\C(=O)Nc3ccccc32)ccc1O | inactive
COc1cc(OC)c(C(CC(=O)N2CC(C)CC(C)C2)c2ccc3c(c2)OCO3)c(OCC#N)c1 (stereo not given) | inactive
Cc1nc(C)c(-c2ccc3ncnc(N(C)Cc4sccc4C)c3c2)s1 | inactive
Cc1ccc(OCCn2c(CCNC(=O)c3ccccn3)nc3ccccc32)cc1 | inactive
Cc1ccc(-c2cnn(CC(=O)NCCc3ccccc3)c(=O)c2)cc1 | inactive
CC(=O)c1ccc(N2CCN(S(=O)(=O)c3ccc4c(c3)CCC(=O)N4)CC2)cc1 | inactive
CCCCN(C)C(=O)Cn1nc(-c2ccncc2)ccc1=O | inactive
O=C(O)CNc1cccc(-c2nn3c(=O)cc(N4CCNCC4)nc3s2)c1 | inactive
Cc1ccc(-n2cnc3cc(C(=O)N4CCCCC4)ccc32)cc1 | inactive
COc1ccc(C2Nc3ccccc3C(=O)N2Cc2cccs2)cc1COc1c(C)cc(NC(C)=O)cc1C (stereo not given) | inactive
COc1ccc(C2Nc3ccccc3C(=O)N2Cc2ccccc2)cc1COc1ccc(Cl)cc1 (stereo not given) | inactive
O=C(Nc1ccc(Cl)cc1)Nc1nnc(-c2ccncc2)s1 | inactive
Cc1ccc(C(=O)NCC(=O)OC(C(=O)Nc2cc(C(F)(F)F)ccc2Cl)c2ccccc2)cc1 (stereo not given) | inactive
Cc1cc(C)nc(NC(=S)N2CCN(c3ncccn3)CC2)c1 | inactive

SMILES | Potency
CN(C)c1cnc2c(O)ccc(C(=O)O)c2c1 | inactive
Cc1cncc(NC(=S)N2CCN(c3cccc(C(F)(F)F)c3)CC2)c1 | inactive
COc1ccc(-c2ccc(=O)n(CC(=O)NCCc3ccccc3)n2)cc1 | inactive
Cc1cccc(-n2cnc3cc(C(=O)N4CCCCCC4)ccc32)c1 | inactive
Cn1ncc(-c2nnc(-c3ccccc3)n2CCCn2ccnc2)c1N | inactive
O=C(Nc1nc(Nc2cc(F)cc(F)c2)nc(NC2CCCC2)n1)OCc1ccccc1 | inactive
O=C1c2ccccc2C(=O)N1c1ccccc1O | inactive
Cc1ccc(N2C(=O)c3ccccc3C2=O)c(C)c1 | inactive
COc1cc(F)c(S(=O)(=O)N2CCCN(S(=O)(=O)c3ccc4c(c3)OCCO4)CC2)c(F)c1 | inactive
O=C1c2ccccc2NC(c2ccc(-c3cccc(F)c3)o2)N1O (stereo not given) | inactive
COc1cccc(C2c3c(ncn(-c4ccccc4C(C)(C)C)c3=N)Oc3ccc4ccccc4c32)c1 (stereo not given) | inactive
Cc1ccc(OCCn2c(CCNC(=O)c3cccc(NC(=O)OC(C)(C)C)c3)nc3ccccc32)cc1 | inactive
CC(C)c1nc2c(cnn2C)c(=O)n1N | inactive
N#Cc1c(-c2ccc3c(c2)OCO3)no[n+]1[O-] | inactive
O=C1CCCC2=C1C(c1[nH]ncc1Cl)N=C(Nc1ccccc1)N2 (stereo not given) | inactive
CN(CC(=O)Nc1ccc(N2CCOCC2)cc1)Cc1ccccc1O | inactive
O=C1CCCC2=C1C1(CCCC1)N=C(Nc1nc3cc(-c4ccccc4)ccc3o1)N2 | inactive
O=S(=O)(c1ccc2c(c1)OCCO2)C1CCC(O)CC1 (stereo not given) | inactive
COc1ccc(C[C@H](C(=O)O)N2C(=O)c3ccc(C(=O)O)cc3C2=O)cc1 | inactive
O=C(NCC#CCSc1nnc(-c2cccc3ccccc23)o1)c1cccs1 | inactive
